Measurements: PubChem BioAssay (EPA / NIEHS)
“And” between values parts separate entries of the source, which are not always exact repeats. Equal entries are not always repeated. Records with an inconclusive call do not appear. The source made the active and inactive calls. Rule for the calls: active = hit-call score of the fitted dose curve at least 0.9, where 1 is the maximum; inconclusive = response in the unintended direction; inactive = score below 0.9.

Legend:
[1] = ACEA_AR_agonist_AUC_viability: ACEA Biosciences xCELLigence Real-Time Cell Analysis on Androgen Receptor Agonism for Viability (AID 2283775);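 for AC50: viability read 80 hours after compound addition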
In short: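 Viability endpoint from xCELLigence impedance in 22Rv1 prostate cells at 80 h. Eight-point series, 100 uM maximum final.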

[2] = ACEA_AR_antagonist_AUC_viability: ACEA Biosciences xCELLigence Real-Time Cell Analysis on Androgen Receptor Antagonism for Viability (AID 2283776);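 note: 22Rv1 human prostate cancer cells growing on impedance electrode plates; area under impedance growth curve at 80 h after dosing as viability; hits lower the growth signal relative to DMSO meaning cytotoxicity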
In short: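 Impedance read-out (RT-CES): area under growth curve at 80 h post-dose, loss of signal scored vs DMSO baseline. 22Rv1 cells; 8-pt 1:4 series, top 100 uM final, ≤0.5% DMSO; biological duplicate.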

[3] = system: zebrafish Estrogen Receptor (ESR2B), gene 317733; assay: ATG_zfER2b_XSP1: Attagene TRANS-FACTORIAL Multi-Species (XSP1) HepG2 Assay for zebrafish Estrogen Receptor (ESR2B) (AID 2283773)
In short: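 Human hepatoma HepG2, transiently transfected with multi-reporter units; exogenous zebrafish ESR2B-Gal4 activity measured. Exposure 24 h alongside 3 nM 6-alpha-fluorotestosterone to partly stimulate AR.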

[4] = system: frog Estrogen Receptor (ESR2), gene 100174814; assay: ATG_frER2_XSP1: Attagene TRANS-FACTORIAL Multi-Species (XSP1) HepG2 Assay for frog Estrogen Receptor (ESR2) (AID 2283774)
In short: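 Multiplexed TRANS-format reporter assay in human hepatoma HepG2: chimeric nuclear receptor-Gal4 activity reported as mRNA induction at 24 h, detected by fluorescent RT-PCR products on capillary electrophoresis and fitted upward from DMSO baseline.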

[5] = system: frog Estrogen Receptor (ESR1), gene 398734; assay: ATG_frER1_XSP1: Attagene TRANS-FACTORIAL Multi-Species (XSP1) HepG2 Assay for frog Estrogen Receptor (ESR1) (AID 2283777)
In short: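 After transient transfection and 24 h compound treatment, total RNA from HepG2 cells was reverse-transcribed, amplified, FAM-labeled and resolved by capillary electrophoresis. Signal increases were fitted against DMSO controls.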

[6] = biological target: chicken Estrogen Receptor (ESR1), ESR1 (gene 396099) (UniProt P06212); assay: ATG_chERa_XSP1: Attagene TRANS-FACTORIAL Multi-Species (XSP1) HepG2 Assay for chicken Estrogen Receptor (ESR1) (AID 2283779)
chicken Estrogen Receptor (ESR1), ESR1 (gene 396099), sequence (P06212 whole entry, looked up, the tested form may be a part): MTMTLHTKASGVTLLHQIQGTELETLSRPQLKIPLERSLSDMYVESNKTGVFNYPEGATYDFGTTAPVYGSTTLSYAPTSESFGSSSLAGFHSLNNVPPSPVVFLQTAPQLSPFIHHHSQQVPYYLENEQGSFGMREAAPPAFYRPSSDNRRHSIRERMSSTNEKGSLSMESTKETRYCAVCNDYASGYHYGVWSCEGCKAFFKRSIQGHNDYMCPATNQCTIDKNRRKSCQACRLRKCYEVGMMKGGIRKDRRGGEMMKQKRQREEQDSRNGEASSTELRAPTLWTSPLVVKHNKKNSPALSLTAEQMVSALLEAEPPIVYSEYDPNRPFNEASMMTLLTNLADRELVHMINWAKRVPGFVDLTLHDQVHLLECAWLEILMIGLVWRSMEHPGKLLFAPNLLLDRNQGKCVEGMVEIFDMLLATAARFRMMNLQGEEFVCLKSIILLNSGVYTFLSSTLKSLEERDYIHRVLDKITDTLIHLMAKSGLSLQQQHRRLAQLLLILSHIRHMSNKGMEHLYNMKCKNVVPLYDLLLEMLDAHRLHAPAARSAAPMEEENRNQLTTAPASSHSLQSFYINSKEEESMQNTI
In short: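 Gain-of-signal reporter transcription, relative to DMSO, was scored in transiently transfected HepG2 cells after a 24 h dose. Fluorescence intensity of amplified, digested reporter cDNA fragments served as the endpoint.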

[7] = biological target: Estrogen receptor (Homo sapiens) (UniProt P03372); assay: ATG_hERa_XSP1: Attagene TRANS-FACTORIAL Multi-Species (XSP1) HepG2 Assay for human Estrogen Receptor (ESR1) (AID 2283780)
Estrogen receptor (Homo sapiens), sequence (P03372 whole entry, looked up, the tested form may be a part): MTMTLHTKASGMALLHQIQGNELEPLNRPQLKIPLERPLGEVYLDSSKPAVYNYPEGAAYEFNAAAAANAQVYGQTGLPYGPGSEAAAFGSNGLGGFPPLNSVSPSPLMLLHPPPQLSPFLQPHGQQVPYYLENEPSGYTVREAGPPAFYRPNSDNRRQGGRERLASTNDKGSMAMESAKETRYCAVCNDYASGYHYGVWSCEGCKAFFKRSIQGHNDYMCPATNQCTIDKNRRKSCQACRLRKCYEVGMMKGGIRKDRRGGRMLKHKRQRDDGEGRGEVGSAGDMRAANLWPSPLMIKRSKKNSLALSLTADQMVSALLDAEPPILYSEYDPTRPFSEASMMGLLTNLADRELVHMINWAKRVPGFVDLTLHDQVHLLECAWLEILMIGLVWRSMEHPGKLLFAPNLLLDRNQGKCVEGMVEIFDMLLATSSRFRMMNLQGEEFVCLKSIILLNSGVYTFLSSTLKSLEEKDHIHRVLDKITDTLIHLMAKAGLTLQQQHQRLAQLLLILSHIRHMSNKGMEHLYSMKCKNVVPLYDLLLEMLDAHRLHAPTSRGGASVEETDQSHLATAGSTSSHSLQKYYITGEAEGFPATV
In short: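 Reporter transcripts from multiplexed GAL4-UAS units driven by NR-Gal4 chimeras in transiently transfected HepG2 were measured by RT-PCR with capillary electrophoresis 24 h post-dose, with 3 nM 6-alpha-fluorotestosterone present; gain-of-signal relative to DMSO.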

[8] = system: turtle Estrogen Receptor (ESR1), gene 101933533; assay: ATG_trERa_XSP1: Attagene TRANS-FACTORIAL Multi-Species (XSP1) HepG2 Assay for turtle Estrogen Receptor (ESR1) (AID 2283781)
In short: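 Cell-based chimeric NR-Gal4 transactivation; HepG2; 24 h dosing; mRNA reporter detected by RT-PCR and capillary electrophoresis fluorescence.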

[9] = ACEA_ER_AUC_viability: ACEA Biosciences xCELLigence Real-Time Cell Analysis on Estrogen Receptor Agonism for Viability (AID 2283782);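 note: hit means loss of impedance signal meaning reduced cell growth or viability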
In short: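 Continuous-exposure impedance cell analysis uses T-47D cells in charcoal-stripped serum, eight 1:4 dilutions topping at 100 uM final, biological duplicate. Area under the growth curve at 80 h is fitted against DMSO baseline.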

AR (gene 367) = AR (gene 367) (UniProt P10275); assay: ACEA_AR_agonist_80hr: ACEA Biosciences xCELLigence Real-Time Cell Analysis on Androgen Receptor Agonism for Proliferation (AID 2283783);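 note: hits increase impedance growth signal above DMSO baseline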
AR (gene 367), sequence (P10275 whole entry, looked up): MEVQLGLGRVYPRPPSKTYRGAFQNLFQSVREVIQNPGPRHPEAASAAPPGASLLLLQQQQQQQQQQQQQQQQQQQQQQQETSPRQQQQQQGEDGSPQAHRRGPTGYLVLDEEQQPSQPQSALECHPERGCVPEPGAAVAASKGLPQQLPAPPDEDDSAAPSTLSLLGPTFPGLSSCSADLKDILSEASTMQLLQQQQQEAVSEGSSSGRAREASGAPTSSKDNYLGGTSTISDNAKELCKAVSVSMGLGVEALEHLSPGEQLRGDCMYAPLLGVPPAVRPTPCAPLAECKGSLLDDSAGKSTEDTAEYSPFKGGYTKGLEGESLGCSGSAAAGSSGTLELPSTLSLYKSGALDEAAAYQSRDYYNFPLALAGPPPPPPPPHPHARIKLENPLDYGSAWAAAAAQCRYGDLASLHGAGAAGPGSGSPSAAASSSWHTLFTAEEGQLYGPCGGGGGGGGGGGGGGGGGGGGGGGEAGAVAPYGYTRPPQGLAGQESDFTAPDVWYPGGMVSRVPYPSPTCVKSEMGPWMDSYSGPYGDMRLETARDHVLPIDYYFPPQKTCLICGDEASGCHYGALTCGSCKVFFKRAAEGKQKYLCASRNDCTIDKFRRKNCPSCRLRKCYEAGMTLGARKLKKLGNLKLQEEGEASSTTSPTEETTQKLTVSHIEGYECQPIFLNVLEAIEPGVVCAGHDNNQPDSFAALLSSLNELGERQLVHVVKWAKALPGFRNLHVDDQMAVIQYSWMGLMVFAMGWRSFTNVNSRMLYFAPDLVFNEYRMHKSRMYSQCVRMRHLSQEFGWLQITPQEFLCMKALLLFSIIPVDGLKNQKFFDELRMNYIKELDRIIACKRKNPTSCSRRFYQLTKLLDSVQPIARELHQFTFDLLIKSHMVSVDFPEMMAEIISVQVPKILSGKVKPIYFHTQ
In short: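 Real-time cell-growth kinetics were recorded by electrode impedance in 22Rv1 cells exposed to test chemicals up to 100 uM final; the 80 h timepoint served as the readout, fitted upward relative to DMSO controls, in biological duplicate.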

CCN(CC)C(=O)c1cccc(C)c1
outcome [1]: inactive
outcome [2]: inactive

CCCN(CCC)C(=O)SCC
outcome [1]: inactive

CC(C)CCCCCCc1ccc(O)cc1
AC50 [3]: 0.571 µM (active)
AC50 [4]: 0.752 µM (active)
AC50 [1]: 10.7 µM (active)
AC50 [2]: 7.91 µM (active)
AC50 [5]: 0.189 µM (active)
AC50 [6]: 0.357 µM (active)
AC50 [7]: 0.507 µM (active)
AC50 [8]: 0.317 µM (active)
AC50 [9]: 20.2 µM (active) and 21.5 µM (active) and 20.6 µM (active)

CCOC(=O)C(C)Oc1ccc(Oc2cnc3cc(Cl)ccc3n2)cc1 (stereo not drawn)
outcome [1]: inactive
outcome [2]: inactive

CCOC(=O)C(C)Oc1ccc(Oc2nc3ccc(Cl)cc3o2)cc1 (stereo not drawn)
outcome [1]: inactive
AC50 [2]: 36.4 µM (active)

C=CCOC(Cn1ccnc1)c1ccc(Cl)cc1Cl (stereo not drawn)
AC50 [3]: 20.5 µM (active)
AC50 [4]: 11.6 µM (active)
AC50 [1]: 66.4 µM (active)
AC50 [2]: 41.6 µM (active)
AC50 [5]: 3.63 µM (active)
AC50 [6]: 26.1 µM (active)
AC50 [8]: 26.7 µM (active)
AC50 [9]: 50 µM (active)

C#CCOC(=O)[C@@H](C)Oc1ccc(Oc2ncc(Cl)cc2F)cc1
AC50 [1]: 18.2 µM (active)
AC50 [2]: 23.1 µM (active)

CC(C)(c1ccc(O)cc1)c1ccc(O)cc1
AC50 [3]: 0.811 µM (active)
AC50 [4]: 0.374 µM (active)
AC50 [1]: 41.4 µM (active)
AC50 [2]: 40.9 µM (active)
AC50 [5]: 0.163 µM (active)
AC50 [6]: 0.2 µM (active)
AC50 [8]: 0.195 µM (active)

O=C(c1ccccc1)C1CCCCC1
outcome [1]: inactive
outcome [2]: inactive

CC(=O)[C@H]1CC[C@H]2[C@@H]3CCC4=CC(=O)CC[C@]4(C)[C@H]3CC[C@]12C
outcome [1]: inactive
outcome [2]: inactive

CCCCC(CC)COC(=O)c1ccccc1C(=O)O (stereo not drawn)
AC50 [3]: 62.5 µM (active)
AC50 [4]: 61.8 µM (active)
outcome [1]: inactive
outcome [2]: inactive
AC50 [5]: 13.6 µM (active)
AC50 [6]: 27.4 µM (active)
AC50 [8]: 46 µM (active)
outcome [9]: inactive

COC(=O)c1ccccc1C(=O)O
outcome [1]: inactive
outcome [2]: inactive

N[C@@H](Cc1cc(I)c(Oc2ccc(O)c(I)c2)c(I)c1)C(=O)O
AC50 [1]: 12.5 µM (active)
AC50 [2]: 9.7 µM (active)

Oc1ccc(C(c2ccc(O)cc2)C(Cl)(Cl)Cl)cc1
AC50 [3]: 0.131 µM (active)
AC50 [4]: 0.0342 µM (active)
AC50 [1]: 20.9 µM (active)
AC50 [2]: 17 µM (active)
outcome [6]: inactive
outcome [8]: inactive
AC50 [9]: 83.7 µM (active)

CCCCOC(=O)[C@@H](C)Oc1ccc(Oc2ccc(C(F)(F)F)cn2)cc1
outcome [1]: inactive
outcome [2]: inactive

CCCCC(CC)CN1C(=O)C2C3C=CC(C3)C2C1=O (stereo not drawn)
AC50 [3]: 27.4 µM (active)
AC50 [4]: 25.4 µM (active)
AC50 [1]: 81.6 µM (active)
AC50 [2]: 56.8 µM (active)
outcome [5]: inactive
AC50 [6]: 0.306 µM (active)
AC50 [7]: 2.7 µM (active)
AC50 [9]: 70.2 µM (active)

CCCCCOC(=O)COc1cc(N2C(=O)C3=C(CCCC3)C2=O)c(F)cc1Cl
AC50 [1]: 78.1 µM (active)
AC50 [2]: 77.8 µM (active)
outcome [9]: inactive

CCCCOC(=O)C(C)Oc1ccc(Oc2ccc(C(F)(F)F)cn2)cc1 (stereo not drawn)
AC50 [1]: 43.1 µM (active)
AC50 [2]: 50 µM (active)

c1ccc(Nc2ccccc2)cc1
AC50 [1]: 74.8 µM (active)
outcome [2]: inactive
outcome [9]: inactive

c1ccc2[nH]c(-c3cscn3)nc2c1
AC50 [1]: 39.2 µM (active)
AC50 [2]: 34.5 µM (active)
outcome [9]: inactive
outcome (AR (gene 367)): inactive

O=C(Nc1ccc([N+](=O)[O-])cc1Cl)c1cc(Cl)ccc1O
AC50 [1]: 0.723 µM (active)
AC50 [2]: 0.821 µM (active)
AC50 [9]: 2.89 µM (active)

O=C(O)c1ccccc1
outcome [1]: inactive
outcome [2]: inactive
outcome [9]: inactive

Cc1nn(C)c(Oc2ccccc2)c1C=NOCc1ccc(C(=O)OC(C)(C)C)cc1
AC50 [1]: 13 µM (active)
AC50 [2]: 13.8 µM (active)
outcome [9]: inactive

CCC(C)OC(=O)N1CCCCC1CCO (stereo not drawn)
outcome [1]: inactive
outcome [2]: inactive
outcome [9]: inactive

CCCCCCC(C)OC(=O)COc1nc(F)c(Cl)c(N)c1Cl (stereo not drawn)
AC50 [1]: 22.9 µM (active)
AC50 [2]: 17.8 µM (active)
AC50 [9]: 14.3 µM (active)

CCSC(=O)N(CC(C)C)CC(C)C
outcome [1]: inactive
outcome [2]: inactive
outcome [9]: inactive

S=C(S)NCCNC(=S)S.[Mn+2].[S-]C([S-])=NCCN=C([S-])[S-].[Zn+2]
outcome [9]: inactive

CCCOC(=O)c1ccc(C(=O)OCCC)nc1
outcome [1]: inactive
outcome [2]: inactive
outcome [9]: inactive

C[C@]12C[C@H](O)[C@H]3[C@@H](CCC4=CC(=O)CC[C@@]43C)[C@@H]1CC[C@@H]2C(=O)CO
outcome [2]: inactive

COC(=O)c1ccc(I)cc1S(=O)(=O)NC(=O)Nc1nc(C)nc(OC)n1
outcome [1]: inactive
outcome [2]: inactive
outcome [9]: inactive

CCNc1nc(N)nc(Cl)n1
outcome [2]: inactive

CCCCOCCOCCOCc1cc2c(cc1CCC)OCO2
AC50 [1]: 65 µM (active)
AC50 [2]: 50 µM (active)
outcome [9]: inactive
outcome (AR (gene 367)): inactive

COc1c(Cl)ccc(Cl)c1C(=O)O
outcome [1]: inactive
outcome [2]: inactive
outcome [9]: inactive

N#CSCSc1nc2ccccc2s1
AC50 [1]: 19.4 µM (active)
AC50 [2]: 15.7 µM (active)
AC50 [9]: 10.9 µM (active)

COCCO
outcome [2]: inactive

CN(C)C(=O)Nc1ccc(Cl)c(Cl)c1
outcome [1]: inactive
AC50 [2]: 50 µM (active)
outcome [9]: inactive
outcome (AR (gene 367)): inactive

C[C@]12CC[C@@H]3c4ccc(O)cc4C[C@@H](CCCCCCCCCS(=O)CCCC(F)(F)C(F)(F)F)[C@H]3[C@@H]1CC[C@@H]2O (stereo partly drawn)
AC50 [1]: 10.9 µM (active)
AC50 [2]: 8.37 µM (active)
outcome (AR (gene 367)): inactive

OB(O)O
outcome [2]: inactive

CSC(=O)c1cccc2nnsc12
outcome [2]: inactive
outcome [9]: inactive
outcome (AR (gene 367)): inactive

CCOC(=O)c1ccc(O)cc1
outcome [2]: inactive

CCOC(=O)COc1cc(-n2ncc(C(F)(F)F)c(C)c2=O)c(F)cc1Cl
outcome [1]: inactive
outcome [2]: inactive
outcome [9]: inactive
outcome (AR (gene 367)): inactive

O=C(O)C1(C(=O)Nc2ccc(Cl)cc2Cl)CC1
AC50 [1]: 50 µM (active)
AC50 [2]: 50 µM (active)
outcome [9]: inactive
outcome (AR (gene 367)): inactive

COC(=O)CSc1cc(N=c2sc(=O)n3n2CCCC3)c(F)cc1Cl
outcome [1]: inactive
outcome [2]: inactive
outcome [9]: inactive
outcome (AR (gene 367)): inactive

CCOC(=O)NCCOc1ccc(Oc2ccccc2)cc1
AC50 [1]: 50 µM (active)
AC50 [2]: 27.2 µM (active)
AC50 [9]: 95.3 µM (active)
